Screening data: PubChem BioAssay, National Center for Advancing Translational Sciences (NCATS)
NS1 inh: inhibitors of influenza NS1 protein function; actives 0.4% (n = 270,000); Potency, µM (top dose mostly 46.1 µM), for the others: at the top dose activity, positive = more growth; further: potency means the concentration at half of the fitted maximal effect; actives are rising curves; nearly all actives have a fitted effect of over 50% in size
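Growth recovery, yeast-based: influenza A NS1 expressed in S. cerevisiae causes slow growth, and suppressors are detected by OD600. The parent strain without NS1 is used as positive control.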
CHX counter: counter-screen for Shiga toxin inhibitors: cycloheximide protein synthesis inhibition. cell reporter, cycloheximide protein synthesis inhibition counterscreen. max response, %. actives 12% (n = 300,000). AID 2314; in the data active means max response mostly above about 13%, no sharp cut-off; inactive means mostly below about 14%; further: read at 38.3 µM for the half of the compounds with a filed dose; 0% is about no effect
SARS PLP yeast: SARS-CoV PLP inhibition in yeast; S. cerevisiae expressing SARS-CoV PLpro, growth rescue; AID 485353; Potency, µM (series often up to 32.9 µM), for the others: at the top dose activity, positive = growth rescue, usual class: activators; actives 0.19% (n = 330,000); further: potency means the concentration at half of the fitted maximal effect; 0% is about no effect; nearly all actives have a fitted effect of over 55% in size
Shiga inhibitor: blocks Shiga toxin action in Vero cells | Vero cells, Shiga toxin protein synthesis inhibition reporter | inhibition, % at 38.7 µM | actives 9.2% (n = 290,000) | AID 2315; in the data active means inhibition mostly above about 28%, no sharp cut-off; inactive means mostly below about 43%; further: 0% is about no effect
* hit, by the source's call; i = inactive; ? = inconclusive; . = no result shown. Only some compounds are listed: those with a hit (about 12% of all), similar ones and a draw of the others. Unless noted, the call rests on the fitted dose curve.

SMILES	NS1 inh	CHX counter	SARS PLP yeast	Shiga inhibitor
Cc1ccc(N=C2NC(=O)/C(=C/c3cccs3)S2)cc1C	1%	7	-8%	11
CCCc1cc(=O)n2[nH]c(-c3ccccc3)cc2n1	-2%	30	-12%	70*
O=C(O)c1cccc2c1C(=O)N(Cc1ccccc1)C2	-22%	1	0%	-6
COc1cc(C2SCC(=O)N2CCCN(C)C)cc(OC)c1OC (stereo not given)	1%	-2	7%	10
O=C(Cn1c(=O)c2cccn2c2cccnc21)N1CCN(c2ccc(Cl)cc2)CC1	0%	-2	0%	-4
Cc1ccc(C2=NCN(c3ccc(C(=O)O)cc3)C(=S)N2)cc1	.	39*	0%	98
Cc1cc2oc(=O)cc(-c3ccccc3)c2c(C)c1-c1sccc1C=O	.	18	.	i
CN(Cc1ccccc1)S(=O)(=O)c1ccc2c(c1)CCC(=O)N2	21%	-1	0%	-7
Cc1ccccc1OCCSCc1nc2ccccc2[nH]1	-36%	6	-52%	-4
CC12CC(NC(=O)N1c1cccc(C(=O)NCc3ccccc3)c1)c1ccccc1O2 (stereo not given)	29%	-3	?	-15
CC1CC(C)CN(C(=O)CSc2nnc(-c3ccc(Cl)cc3)o2)C1 (stereo not given)	-9%	-2	-8%	-11
O=C(NCCC1=CCCCC1)c1ccc(Cl)cc1	-31%	33*	-1%	46
O=C(Nc1ccc(SC(F)F)cc1)C1=COCCO1	-4%	34*	-10%	70*
N#Cc1ccc(S(=O)(=O)N2CCC(C(=O)N3CCN(Cc4ccc5c(c4)OCO5)CC3)CC2)cc1	.	.	-6%	.
COc1ccc(-c2ccc(C(=O)O)o2)c([N+](=O)[O-])c1	.	11	0%	2
CCOC(=O)Nc1ccc(Cc2ccncc2)cc1	-2%	26*	0%	29
COc1cc(CO)ccc1OCC(=O)Nc1ccc(Br)cc1	-3%	21*	-2%	96*
CC1(C)CC(=O)C(C2=NC3(CCCCC3)Cc3ccccc32)=C(O)C1	6%	-5	0%	9
Cc1ccc(-c2nnc(-n3ncc(C#N)c3N)c3ccccc23)cc1C	-2%	-5	17%	-7
COc1ccc(-c2nn(-c3ccccc3)cc2/C=N/NC(=O)c2cccc(S(=O)(=O)Nc3ccccc3Cl)c2)cc1	?	16	9%	22
COc1cc(Cl)ccc1OCc1cc(C(=O)N(C)Cc2nnc(C)o2)no1	12%	35*	2%	17
COc1cccc(C(=O)Nc2cccc(-c3ccc(N4CCOCC4)nn3)c2)c1	.	.	-7%	.
Cc1c(C(=O)N(CCO)Cc2ccccc2)oc2c(F)cccc12	-17%	35*	-1%	32*
CC(C)(C)C(=O)OCc1cn(-c2ccccc2)nn1	-15%	30*	2%	59*
O=C(OCC(=O)N1CCCC1=O)c1nc(Cl)c(Cl)c(Cl)c1Cl	-42%	10	1%	12
SMILES	NS1 inh	CHX counter	SARS PLP yeast	Shiga inhibitor
CC1(C)CC(=O)C(/C=N/n2cnc3ccccc3c2=O)=C(O)C1	3%	14*	13%	5
CCOc1ccc(NC(=O)c2cccc(OC(=S)N3CCC(C)CC3)c2)cc1	?	17*	-5%	35
COc1cc(CC(=O)NCC(C)(C)N2CCOCC2)cc(OC)c1OC	-1%	-3	-1%	-23
COc1ccc2cc3cc(C(=O)N(C)C4CCCCC4)oc3nc2c1	1%	30*	1%	77*
O=C(CSc1nc2ccccc2o1)N1CCN(C(=O)c2ccco2)CC1	3%	-2	-5%	-4
CCCN1/C(=C2/SC(=S)N(CC)C2=O)C=Cc2ccccc21	8%	-5	27%	5
CC1=C(C)C(OCCCl)N(c2cc(O)c(Cl)cc2F)C1=O (stereo not given)	12%	-3	1%	-5
O=C(CSCc1cccc(F)c1)NCc1ccccc1	.	48*	1%	173*
O=C(N/N=C/c1nn(-c2ccccc2)cc1-c1ccccc1)c1ccncc1	1%	22	11%	29
COc1ccc(C(=O)N/N=C(\C)CC(=O)Nc2ccc3ccccc3c2)c(OC)c1	4%	13*	-1%	15
CC(=O)c1cccc(NC(=O)CCCSc2ccccc2)c1	-29%	9	-2%	20*
Nc1ccc2nc(C3CCCCC3)[nH]c2c1	-1%	13*	1%	95
CC(=O)NCC(=O)N1CCCC(C(=O)c2ccc(-c3ccccc3)c(F)c2)C1 (stereo not given)	-4%	3	-1%	4
CCOC(=O)c1cnc(Nc2ccccc2)nc1C(F)(F)F	-7%	36*	-7%	92*
O=C(Nc1ccc(Cl)cc1)Nc1ccc(-c2cnco2)cc1	4%	20*	9%	29
CCOC(=O)C1(CCc2ccccc2)CCN(C(=O)C2=C(C)OCCO2)CC1	-2%	22*	-1%	42*
Cc1ccc(NC(=O)c2ccc3c(=O)n4c(nc3c2)CCCCC4)cc1F	-16%	9	-4%	21
COc1cc2c(cc1NC(=S)Nc1ccccc1C)oc1ccccc12	-1%	33*	-7%	91*
O=C(O)C(Cc1c[nH]c2ccccc12)NS(=O)(=O)c1ccc(Cl)cc1 (stereo not given)	.	-1	-5%	-15
COc1ccc2nc(-c3ccccc3)cc(OC)c2c1	-5%	58*	-2%	65*
CCCN(CC(=O)Nc1ccccc1OC)C(=O)CCCN1C(=O)c2ccccc2C1=O	.	.	-6%	.
N#C/C(=C\c1cc(O)c(O)c(O)c1)C(N)=O	1%	-2	1%	-8
CC(=O)NCCc1nc2cc(NC(=O)c3cccs3)ccc2n1C	.	22	2%	23
CCOC(=O)c1ccc(NC(=S)Nc2ccccc2)cc1	-17%	9	-16%	18
Cc1cccc(C(=O)Nc2sc3c(c2C(=O)O)CCC3)c1	-56%	42*	-2%	103*
SMILES	NS1 inh	CHX counter	SARS PLP yeast	Shiga inhibitor
CC(=O)Nc1ccc(S(=O)(=O)Nc2ccc(C(=O)NCC(=O)O)cc2)cc1	6%	8	-1%	22
O=C(NCc1ccccn1)C1CC(c2ccccc2O)=NO1 (stereo not given)	0%	-3	0%	-5
CCCNc1c(NC(=O)c2cccs2)c(=O)oc2ccccc12	-15%	-2	1%	11
Cc1cc(C)nc(NC(=O)Nc2ccc3c(c2)OCO3)c1	.	47*	2%	65*
CN1CCCN(C(=O)CC(c2ccccc2)c2ccccc2)CC1	-4%	-7	0%	-5
CC(C)=CCCC(C)NC(=O)NC1CCCCC1 (stereo not given)	-6%	23*	?	38
